Data from PubChem BioAssay (EPA / NIEHS).
Records with an inconclusive call do not appear. Activity calls are given as the source filed them. How the source made its calls, unless noted: active means hit-call score of the fitted dose curve at least 0.9, where 1 is the maximum; inconclusive means response in the unintended direction; inactive means score below 0.9.

How the values were obtained:
[1] = ATG_TAL_CIS: Attagene CIS-FACTORIAL HepG2 Assay for human TAL Basal Promoter (AID 2282966; active means hit-call score of the fitted dose curve at least 0.9, where 1 is the maximum; inactive means score below 0.9;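 further: background control endpoint measuring basal TAL promoter reporter mRNA not a specific factor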); settings: HepG2 Attagene cis-factorial TAL promoter reporter; actives raise or lower the signal
In short: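 Basal-promoter background-control endpoint from a multiplexed HepG2 reporter panel. Cells were exposed 24 h, then reporter mRNA was read by RT-PCR/CE fluorescence and fitted in both directions relative to DMSO.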

[2] = ATG_TGFb_CIS: Attagene CIS-FACTORIAL HepG2 Assay for human Transforming Growth Factor (TGF) (AID 2282967; active means hit-call score of the fitted dose curve at least 0.9, where 1 is the maximum; inactive means score below 0.9); settings: HepG2 Attagene CIS TGFb reporter, mRNA transcription; actives raise or lower the signal
In short: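 Bidirectional fitting relative to DMSO gave the endpoint. Underlying data: reporter mRNA from HepG2 cells carrying transiently transfected cis-regulated reporter constructs, harvested 24 h after dosing and analyzed by RT-PCR and capillary electrophoresis.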

[3] = target: Steroid hormone receptor ERR1 (Homo sapiens) (UniProt P11474); test: ATG_ERRa_TRANS: Attagene TRANS-FACTORIAL HepG2 Assay for human Estrogen-Related Receptor alpha (ERRa) (AID 2282971); settings: HepG2 Attagene TRANS reporter, ERRa transactivation
Sequence of Steroid hormone receptor ERR1 (Homo sapiens) (P11474 whole entry, looked up, the tested form may be a part): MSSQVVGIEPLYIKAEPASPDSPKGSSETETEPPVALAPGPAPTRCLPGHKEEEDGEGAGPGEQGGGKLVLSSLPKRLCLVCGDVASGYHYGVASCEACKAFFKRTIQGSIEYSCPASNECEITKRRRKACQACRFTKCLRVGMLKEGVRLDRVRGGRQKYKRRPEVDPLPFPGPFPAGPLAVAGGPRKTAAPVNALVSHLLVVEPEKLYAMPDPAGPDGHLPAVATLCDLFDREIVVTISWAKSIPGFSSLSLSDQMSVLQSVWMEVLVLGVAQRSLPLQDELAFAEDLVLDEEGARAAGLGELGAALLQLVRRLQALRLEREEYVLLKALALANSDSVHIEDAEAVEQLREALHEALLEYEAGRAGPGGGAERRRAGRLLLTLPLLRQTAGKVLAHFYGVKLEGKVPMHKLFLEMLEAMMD
In short: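 HepG2 cells transiently transfected with GAL4-UAS reporter units and chimeric NR-Gal4 constructs; after 24 hour compound incubation, reporter mRNA quantified by RT-PCR, fluorescent labelling and capillary electrophoresis, gain of signal versus DMSO.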

[4] = target: X-box-binding protein 1 (Homo sapiens) (UniProt P17861); test: ATG_Xbp1_CIS: Attagene CIS-FACTORIAL HepG2 Assay for human X-box Binding Protein 1 (XBP1) (AID 2282972; active means hit-call score of the fitted dose curve at least 0.9, where 1 is the maximum; inactive means score below 0.9); settings: HepG2 XBP1 cis-element reporter, Attagene multiplex; actives raise or lower the signal
Sequence of X-box-binding protein 1 (Homo sapiens) (P17861 whole entry, looked up, the tested form may be a part): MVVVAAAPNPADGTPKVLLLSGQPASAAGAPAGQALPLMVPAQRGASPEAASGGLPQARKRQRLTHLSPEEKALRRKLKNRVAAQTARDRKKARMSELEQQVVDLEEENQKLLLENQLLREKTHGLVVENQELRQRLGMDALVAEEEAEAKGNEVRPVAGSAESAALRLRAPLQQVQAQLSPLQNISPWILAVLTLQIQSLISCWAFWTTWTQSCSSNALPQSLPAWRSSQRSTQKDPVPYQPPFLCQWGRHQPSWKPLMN
In short: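 Read-out: fluorescent reporter mRNA fragments resolved by capillary electrophoresis after RT-PCR. Human HepG2 liver cells carried transfected cis-promoter reporter units and were exposed to chemicals for 24 hours. Gain or loss of signal fitted relative to DMSO baseline.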

[5] = target: Oxysterols receptor LXR-beta (Homo sapiens) (UniProt P55055); test: ATG_LXRb_TRANS: Attagene TRANS-FACTORIAL HepG2 Assay for human Liver X Receptor beta (LXRb) (AID 2282981); settings: HepG2 Attagene TRANS GAL4-LXRb reporter, mRNA
In short: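 After 24 h chemical treatment of transfected HepG2 cells carrying exogenous NR-Gal4 chimeras, reporter mRNA was quantified by fluorescent RT-PCR and capillary electrophoresis; activity taken as increase over DMSO controls.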

[6] = ATG_M_06_TRANS: Attagene TRANS-FACTORIAL HepG2 Assay for M06 Transcription Factor (Internal Marker) (AID 2282983); settings: HepG2 Attagene TRANS M06 internal marker reporter;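 further: reporter transcript level by RT-PCR then capillary electrophoresis fluorescence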
In short: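 mRNA levels of a reporter transcript, quantified as FAM fluorescence on capillary electrophoresis, served as readout. HepG2 cells expressing exogenous GAL4-chimera reporter constructs were exposed for 24 h. Gain of signal over DMSO was evaluated.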

[7] = target: Nuclear receptor subfamily 4 group A member 2 (Homo sapiens) (UniProt P43354); test: ATG_NURR1_TRANS: Attagene TRANS-FACTORIAL HepG2 Assay for human Nuclear Receptor Related Protein 1 (NURR1) (AID 2282985); settings: HepG2 Attagene TRANS reporter, mRNA readout
Sequence of Nuclear receptor subfamily 4 group A member 2 (Homo sapiens) (P43354 whole entry, looked up, the tested form may be a part): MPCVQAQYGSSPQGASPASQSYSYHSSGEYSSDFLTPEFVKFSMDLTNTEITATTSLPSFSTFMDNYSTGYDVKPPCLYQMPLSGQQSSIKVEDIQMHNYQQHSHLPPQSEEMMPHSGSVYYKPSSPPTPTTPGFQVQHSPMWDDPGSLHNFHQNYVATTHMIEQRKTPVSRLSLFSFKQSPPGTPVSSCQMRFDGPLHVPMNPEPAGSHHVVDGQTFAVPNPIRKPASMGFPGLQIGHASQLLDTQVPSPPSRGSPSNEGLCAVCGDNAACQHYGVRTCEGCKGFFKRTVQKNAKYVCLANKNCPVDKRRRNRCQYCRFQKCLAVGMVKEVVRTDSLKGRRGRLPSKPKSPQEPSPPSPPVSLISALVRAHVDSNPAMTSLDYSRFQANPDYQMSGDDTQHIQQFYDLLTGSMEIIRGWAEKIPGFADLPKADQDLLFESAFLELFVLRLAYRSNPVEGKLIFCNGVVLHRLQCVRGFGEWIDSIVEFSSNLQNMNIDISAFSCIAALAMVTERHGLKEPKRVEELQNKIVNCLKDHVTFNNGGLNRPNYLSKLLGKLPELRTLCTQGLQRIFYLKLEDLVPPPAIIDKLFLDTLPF
In short: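 Reporter transcript induction, measured by RT-PCR with fluorescent labelling, HpaI digestion and capillary electrophoresis, after 24 hr dosing of human HepG2 cells transiently expressing an exogenous NR-Gal4 fusion with GAL4-UAS-driven reporters; DMSO as baseline.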

[8] = target: Nuclear respiratory factor 1 (Homo sapiens) (UniProt Q16656); test: ATG_NRF1_CIS: Attagene CIS-FACTORIAL HepG2 Assay for human Nuclear Respiratory Factor 1 (NRF1) Orphan Gene (AID 2282987; active means hit-call score of the fitted dose curve at least 0.9, where 1 is the maximum; inactive means score below 0.9); settings: HepG2 NRF1 cis-element reporter, Attagene multiplex; actives raise or lower the signal
Sequence of Nuclear respiratory factor 1 (Homo sapiens) (Q16656 whole entry, looked up): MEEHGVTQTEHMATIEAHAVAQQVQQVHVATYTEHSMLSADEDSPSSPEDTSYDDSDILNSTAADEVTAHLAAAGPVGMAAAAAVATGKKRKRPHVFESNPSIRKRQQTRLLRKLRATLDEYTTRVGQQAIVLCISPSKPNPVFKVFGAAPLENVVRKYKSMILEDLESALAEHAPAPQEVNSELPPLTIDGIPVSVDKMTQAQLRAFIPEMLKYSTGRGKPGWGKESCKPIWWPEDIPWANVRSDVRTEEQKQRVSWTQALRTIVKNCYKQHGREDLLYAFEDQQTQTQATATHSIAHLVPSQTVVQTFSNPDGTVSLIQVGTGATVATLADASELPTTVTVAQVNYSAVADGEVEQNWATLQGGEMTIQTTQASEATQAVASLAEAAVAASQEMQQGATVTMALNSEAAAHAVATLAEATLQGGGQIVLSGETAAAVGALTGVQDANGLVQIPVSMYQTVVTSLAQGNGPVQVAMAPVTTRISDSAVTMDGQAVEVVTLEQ
In short: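 Transcriptional reporter readout, one component of a 52-endpoint multiplexed HepG2 panel. Exposure 24 h; mRNA detected via RT-PCR and fluorescent capillary electrophoresis; fitting in both directions against DMSO.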

[9] = ATG_NFI_CIS: Attagene CIS-FACTORIAL HepG2 Assay for human Nuclear Factor I (NFI) (AID 2282989; active means hit-call score of the fitted dose curve at least 0.9, where 1 is the maximum; inactive means score below 0.9); settings: HepG2 cis-regulatory reporter, NFI response element transcription; actives raise or lower the signal
In short: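 Cells: human liver HepG2, transiently transfected with promoter-regulated reporter transcription units. Exposure 24 h. Detection: fluorescent RT-PCR products separated by capillary electrophoresis, normalised to DMSO negative control.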

[10] = target: Nuclear receptor subfamily 1 group I member 3 (Homo sapiens) (UniProt Q14994); test: ATG_CAR_TRANS: Attagene TRANS-FACTORIAL HepG2 Assay for human Constitutive Androstane Receptor (CAR) (AID 2282969); settings: HepG2 Attagene TRANS-FACTORIAL CAR reporter;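 further: activators raise reporter mRNA above DMSO so AC50 marks induction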
Sequence of Nuclear receptor subfamily 1 group I member 3 (Homo sapiens) (Q14994 whole entry, looked up, the tested form may be a part): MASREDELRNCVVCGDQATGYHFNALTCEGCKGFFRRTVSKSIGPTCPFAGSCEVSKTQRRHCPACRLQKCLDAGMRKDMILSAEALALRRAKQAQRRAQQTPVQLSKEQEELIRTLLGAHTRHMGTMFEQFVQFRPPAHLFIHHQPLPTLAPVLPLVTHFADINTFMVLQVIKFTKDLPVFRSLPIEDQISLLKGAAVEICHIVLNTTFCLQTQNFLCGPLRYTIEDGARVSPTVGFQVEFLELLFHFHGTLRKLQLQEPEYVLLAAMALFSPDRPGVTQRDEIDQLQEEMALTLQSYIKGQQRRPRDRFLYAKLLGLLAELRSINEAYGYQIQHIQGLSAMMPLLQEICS
In short: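 Signal is reporter mRNA induction relative to DMSO, measured 24 h after dosing by RT-PCR with fluorescent primer extension and capillary electrophoresis. Human HepG2 liver cells carried transiently transfected chimeric NR-Gal4/GAL4-UAS reporter constructs.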

[11] = target: Glucocorticoid receptor (Homo sapiens) (UniProt P04150); test: ATG_GR_TRANS: Attagene TRANS-FACTORIAL HepG2 Assay for human Glucocorticoid Receptor (GR) (AID 2282978); settings: HepG2 Attagene TRANS GR reporter, mRNA transcription;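 further: activators score as hits since higher reporter transcript over DMSO is fitted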
Sequence of Glucocorticoid receptor (Homo sapiens) (P04150 whole entry, looked up, the tested form may be a part): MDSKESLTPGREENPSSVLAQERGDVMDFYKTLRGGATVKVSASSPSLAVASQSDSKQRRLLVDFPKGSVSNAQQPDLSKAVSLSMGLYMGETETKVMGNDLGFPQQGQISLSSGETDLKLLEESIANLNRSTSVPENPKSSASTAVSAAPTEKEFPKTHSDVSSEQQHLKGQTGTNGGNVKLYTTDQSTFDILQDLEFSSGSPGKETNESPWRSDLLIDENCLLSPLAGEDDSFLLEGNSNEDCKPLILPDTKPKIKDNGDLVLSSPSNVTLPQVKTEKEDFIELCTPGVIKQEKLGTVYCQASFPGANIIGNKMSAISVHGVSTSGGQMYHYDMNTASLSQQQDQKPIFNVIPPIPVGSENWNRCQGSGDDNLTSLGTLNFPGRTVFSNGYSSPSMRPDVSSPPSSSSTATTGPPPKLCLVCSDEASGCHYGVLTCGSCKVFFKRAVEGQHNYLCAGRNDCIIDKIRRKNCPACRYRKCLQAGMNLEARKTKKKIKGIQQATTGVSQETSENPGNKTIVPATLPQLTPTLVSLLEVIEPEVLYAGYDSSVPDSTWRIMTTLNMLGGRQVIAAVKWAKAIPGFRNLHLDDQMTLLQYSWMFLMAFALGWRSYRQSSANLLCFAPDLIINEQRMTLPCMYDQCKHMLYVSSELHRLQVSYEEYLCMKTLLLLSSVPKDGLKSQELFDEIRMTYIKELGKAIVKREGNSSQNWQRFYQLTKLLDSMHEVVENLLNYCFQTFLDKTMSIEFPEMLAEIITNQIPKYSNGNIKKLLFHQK
In short: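 Measurement of GAL4-UAS-driven reporter mRNA in human HepG2 liver cells 24 h post-dosing, using RT-PCR with fluorescent labelling and capillary electrophoresis; the transfected constructs report exogenous NR-GAL4 chimera activity, fitted upward against DMSO.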

[12] = ATG_M_32_TRANS: Attagene TRANS-FACTORIAL HepG2 Assay for M32 Transcription Factor (Internal Marker) (AID 2282984); settings: HepG2 Attagene TRANS M32 internal marker reporter
In short: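 Internal background reporter in transfected HepG2: after 24 h chemical exposure, RNA reverse-transcribed, reporter cDNA amplified, fluorescently labelled and HpaI-cut, then sized by capillary electrophoresis. Gain of signal fitted against DMSO control.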

[13] = target: Transcriptional activator Myb (Homo sapiens) (UniProt P10242); test: ATG_Myb_CIS: Attagene CIS-FACTORIAL HepG2 Assay for human Myeloblastosis (Myb) Proto-Oncogene Transcription Factor (AID 2282986; active means hit-call score of the fitted dose curve at least 0.9, where 1 is the maximum; inactive means score below 0.9); settings: HepG2 Attagene CIS-FACTORIAL Myb reporter transcription; actives raise or lower the signal
Sequence of Transcriptional activator Myb (Homo sapiens) (P10242 whole entry, looked up): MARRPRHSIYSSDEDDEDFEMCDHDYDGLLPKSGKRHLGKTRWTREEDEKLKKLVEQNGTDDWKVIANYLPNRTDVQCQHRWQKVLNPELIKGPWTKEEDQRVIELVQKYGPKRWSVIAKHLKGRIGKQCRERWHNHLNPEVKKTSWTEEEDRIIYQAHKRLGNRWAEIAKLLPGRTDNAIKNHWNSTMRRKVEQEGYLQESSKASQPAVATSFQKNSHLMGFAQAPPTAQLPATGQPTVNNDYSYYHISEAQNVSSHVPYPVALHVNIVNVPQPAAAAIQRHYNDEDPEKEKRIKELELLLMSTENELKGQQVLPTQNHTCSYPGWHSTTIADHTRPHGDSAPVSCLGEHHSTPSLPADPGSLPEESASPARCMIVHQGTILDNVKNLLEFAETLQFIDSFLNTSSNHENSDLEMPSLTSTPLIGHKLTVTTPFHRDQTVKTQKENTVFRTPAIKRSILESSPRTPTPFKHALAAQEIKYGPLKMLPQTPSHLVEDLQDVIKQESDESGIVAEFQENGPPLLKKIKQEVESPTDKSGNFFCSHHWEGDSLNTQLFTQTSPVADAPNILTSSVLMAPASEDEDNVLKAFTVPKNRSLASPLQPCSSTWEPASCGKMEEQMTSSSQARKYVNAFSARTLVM
In short: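 Fluorescence signals from capillary electrophoresis of RT-PCR-amplified reporter cDNA give the read-out. Cells: HepG2 transfected with multiple cis-regulated reporter units. Exposure lasts 24 hours; DMSO defines baseline for gain or loss of signal.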

[14] = ATG_M_19_TRANS: Attagene TRANS-FACTORIAL HepG2 Assay for M19 Transcription Factor (Internal Marker) (AID 2282974); settings: HepG2 Attagene TRANS-FACTORIAL M19 internal marker reporter
In short: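 Measured here: internal-marker reporter transcript from HepG2 cells transfected with MRTUs, harvested at 24 h. cDNA PCR products were 6-FAM labelled by primer extension, cut with HpaI for 2 h at 37 C, and resolved by CE.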

[15] = ATG_GAL4_TRANS: Attagene TRANS-FACTORIAL HepG2 Assay for GAL4 (Internal Marker) (AID 2282976); settings: HepG2 Attagene TRANS GAL4 internal marker reporter
In short: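 Background-control readout: GAL4-UAS reporter transcript in transiently transfected HepG2 cells after 24 h compound exposure. Measured by RT-PCR, 6-FAM primer extension, HpaI digest and capillary electrophoresis; gain-of-signal fit versus DMSO.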

[16] = target: Bile acid receptor (Homo sapiens) (UniProt Q96RI1); test: ATG_FXR_TRANS: Attagene TRANS-FACTORIAL HepG2 Assay for Farnesoid X Receptor (FXR) (AID 2282979); settings: HepG2 Attagene TRANS FXR-GAL4 reporter transcription;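 further: hits raise reporter mRNA above DMSO so AC50 marks FXR activation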
Sequence of Bile acid receptor (Homo sapiens) (Q96RI1 whole entry, looked up, the tested form may be a part): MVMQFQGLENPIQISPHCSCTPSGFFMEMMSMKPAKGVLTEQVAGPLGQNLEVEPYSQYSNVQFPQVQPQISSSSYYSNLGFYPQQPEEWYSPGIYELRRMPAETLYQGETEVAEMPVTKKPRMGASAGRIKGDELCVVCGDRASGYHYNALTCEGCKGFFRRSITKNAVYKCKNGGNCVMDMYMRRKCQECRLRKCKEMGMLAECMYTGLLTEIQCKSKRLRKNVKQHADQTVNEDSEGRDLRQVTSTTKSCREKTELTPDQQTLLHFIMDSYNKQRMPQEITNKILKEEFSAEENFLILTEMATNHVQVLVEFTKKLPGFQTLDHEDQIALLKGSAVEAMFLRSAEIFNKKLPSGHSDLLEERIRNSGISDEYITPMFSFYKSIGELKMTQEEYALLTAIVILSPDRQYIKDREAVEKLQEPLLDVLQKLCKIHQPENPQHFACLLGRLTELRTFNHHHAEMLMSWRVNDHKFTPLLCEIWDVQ
In short: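 HepG2 cells were transiently transfected with GAL4-UAS reporters driven by chimeric NR-Gal4 proteins and dosed for 24 h. Reporter mRNA was quantified by RT-PCR, fluorescent labelling, HpaI digestion and capillary electrophoresis, with gain of signal scored versus DMSO.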

[17] = target: Hepatocyte nuclear factor 4-alpha (Homo sapiens) (UniProt P41235); test: ATG_HNF4a_TRANS: Attagene TRANS-FACTORIAL HepG2 Assay for human Hepatocyte Nuclear Factor 4 alpha (HNF4a) (AID 2282982); settings: HepG2 HNF4a transactivation reporter, mRNA readout
Sequence of Hepatocyte nuclear factor 4-alpha (Homo sapiens) (P41235 whole entry, looked up, the tested form may be a part): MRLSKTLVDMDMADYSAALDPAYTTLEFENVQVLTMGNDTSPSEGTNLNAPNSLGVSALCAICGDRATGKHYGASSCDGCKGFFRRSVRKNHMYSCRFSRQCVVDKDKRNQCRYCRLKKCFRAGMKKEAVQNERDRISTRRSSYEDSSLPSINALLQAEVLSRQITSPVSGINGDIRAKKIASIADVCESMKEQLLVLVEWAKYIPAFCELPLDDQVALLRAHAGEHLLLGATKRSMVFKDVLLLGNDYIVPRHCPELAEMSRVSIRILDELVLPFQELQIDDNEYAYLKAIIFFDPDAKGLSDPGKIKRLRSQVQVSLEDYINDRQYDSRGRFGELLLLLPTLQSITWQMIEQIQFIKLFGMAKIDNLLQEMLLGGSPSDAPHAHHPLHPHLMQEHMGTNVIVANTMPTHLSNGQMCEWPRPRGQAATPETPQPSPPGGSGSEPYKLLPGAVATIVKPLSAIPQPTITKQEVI
In short: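 Activity of an exogenous HNF4a–Gal4 fusion scored as induced GAL4-UAS reporter transcripts after 24 h chemical exposure of transfected human HepG2 cells. Read-out via RT-PCR with 6-FAM labelling and capillary electrophoresis; rise over DMSO baseline.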

[18] = target: Estrogen-related receptor gamma (Homo sapiens) (UniProt P62508); test: ATG_ERRg_TRANS: Attagene TRANS-FACTORIAL HepG2 Assay for human Estrogen-Related Receptor gamma (ERRg) (AID 2282977); settings: HepG2 Attagene TRANS reporter, ERRg transactivation;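 further: hits increase reporter signal over DMSO so potencies reflect activators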
In short: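 Exogenous NR-Gal4 chimera activity measured as reporter transcript induction after 24 h in transiently transfected HepG2 cells. RNA reverse-transcribed, PCR-amplified, 6-FAM-labelled and resolved by capillary electrophoresis; increase over DMSO baseline.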

[19] = target: Oxysterols receptor LXR-alpha (Homo sapiens) (UniProt Q13133); test: ATG_LXRa_TRANS: Attagene TRANS-FACTORIAL HepG2 Assay for human Liver X Receptor alpha (LXRa) (AID 2282980); settings: HepG2 Attagene TRANS reporter, LXRa transactivation
Sequence of Oxysterols receptor LXR-alpha (Homo sapiens) (Q13133 whole entry, looked up, the tested form may be a part): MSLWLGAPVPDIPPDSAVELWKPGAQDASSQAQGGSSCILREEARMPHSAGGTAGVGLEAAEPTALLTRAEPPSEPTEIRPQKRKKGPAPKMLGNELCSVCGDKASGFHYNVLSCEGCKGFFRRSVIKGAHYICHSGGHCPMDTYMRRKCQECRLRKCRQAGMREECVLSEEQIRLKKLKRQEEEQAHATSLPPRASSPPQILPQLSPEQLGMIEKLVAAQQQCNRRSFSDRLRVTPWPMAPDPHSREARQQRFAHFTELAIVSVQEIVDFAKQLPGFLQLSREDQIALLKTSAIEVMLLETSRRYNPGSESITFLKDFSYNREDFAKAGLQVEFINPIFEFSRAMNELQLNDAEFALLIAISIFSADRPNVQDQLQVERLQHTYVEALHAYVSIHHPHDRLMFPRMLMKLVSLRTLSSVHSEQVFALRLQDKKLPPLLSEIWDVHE
In short: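 HepG2 cells transiently transfected with GAL4-UAS reporter units for chimeric NR-Gal4 proteins, exposed to chemicals for 24 h. Reporter mRNA quantified by RT-PCR and capillary electrophoresis; gain of signal fitted relative to DMSO.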

Measured: outcome

C[C@@H]1CCN(C(=O)[C@H](CCCN=C(N)N)NS(=O)(=O)c2cccc3c2NC[C@H](C)C3)[C@@H](C(=O)O)C1
inactive: [1] | [2] | [3] | [4] | [5] | [6] | [7] | [8] | [9]

CC1=CC[C@@]23C[C@@H]1C(C)(C)[C@@H]2CC[C@H]3C
not listed: [3] | [4] | [14] | [15] | [16] | [17] | [18] | [19]
inactive: all other assays above

NC(=S)NNC(N)=S
not listed: [3] | [6] | [7] | [10] | [18] | [19]
inactive: all other assays above

CC(=O)CC(=O)Nc1ccc(C)cc1C
not listed: [3] | [7] | [10] | [11] | [15] | [18] | [19]
inactive: all other assays above

IC(I)I
not listed: [4] | [6] | [9] | [10] | [15] | [17]
inactive: all other assays above

CC(Oc1cc(Cl)ccc1Cl)C(=O)O (stereo unspecified)
inactive: [1] | [2] | [14] | [15] | [19] | [5] | [7] | [13] | [8] | [9]

C=C(C)C(=O)OCC(CC)(COC(=O)C(=C)C)COC(=O)C(=C)C
not listed: [3] | [5] | [10] | [18] | [19]
inactive: all other assays above

CCCCSCCCC
inactive: [1] | [2] | [10] | [4] | [19] | [6] | [12] | [13] | [8] | [9]

Nc1ccc(NCCO)c([N+](=O)[O-])c1
not listed: [10] | [12] | [13] | [14] | [16]
inactive: all other assays above
